From ChEMBL document CHEMBL1157539, “Thousands of chemical starting points for antimalarial lead identification” (Nature, 2010)

Assays:
Type in all cases: functional
[1] = system: Plasmodium falciparum; experiment: GSK_TCMDC: Inhibition of Plasmodium falciparum 3D7 in whole red blood cells, using parasite LDH activity as an index of growth. Test compounds present at 2uM
[2] = system: Plasmodium falciparum; experiment: GSK_TCMDC: Inhibition of Plasmodium falciparum Dd2 in whole red blood cells, using parasite LDH activity as an index of growth. Test compounds present at 2uM
[3] = system: HepG2; experiment: GSK_TCMDC: Percent inhibition of human HepG2 cell line. Test compounds present at 10uM.

SMILES	Inhibition [1]	Inhibition [2]	Inhibition [3]
CC(C)C[C@H](NC(=O)c1ccc(OCCN2CCOCC2)cc1)C(=O)N[C@H](/C=N/NC(=O)c1ccccc1)CCc1ccccc1	98%	90%	17%
COc1ccc(-c2cccc(NC(=O)c3cccc(Cl)c3)c2)cc1CN1CCNCC1.O=C(O)C(F)(F)F	100%	52%	29%
CC(C)NCc1ccc(-c2cccc(NC(=O)c3cccc(Cl)c3)c2)cc1.O=C(O)C(F)(F)F	100%	87%	24%
COc1ccc(C2CC(c3cccs3)=NN2C(=O)c2ccccc2)cc1OC (stereo not given)	99%	83%	5%
CCOc1ccc(C=CC(=O)Nc2ccc3nc(N4CCOCC4)cc(C)c3c2)cc1OC	92%	23%	14%
COc1ccccc1CN1CCC(CNC(=O)c2cc(-c3cccc(C(F)(F)F)c3)cs2)C1.O=C(O)C(F)(F)F (stereo not given)	84%	1%	25%
Fc1ccc2[nH]c(-c3ccc(-c4ccc(CN5CCC(CCN6CCCCC6)CC5)cc4)s3)nc2c1.O=C(O)C(F)(F)F	100%	100%	96%
c1ccc(C23NC(=Nc4nc5ccccc5[nH]4)NC2(c2ccccc2)NC(=Nc2nc4ccccc4[nH]2)N3)cc1 (stereo not given)	97%	89%	2%
CCCCCN1CCCN(Cc2cccc(NC(=O)c3ccc(-c4ccccc4)cc3)c2)CC1.O=C(O)C(F)(F)F	95%	15%	23%
CC(Oc1ccc(Cl)cc1)C(=O)NCCC1CCN(CCCCCNC(=O)/C=C/c2ccc(Cl)c(Cl)c2)CC1 (stereo not given)	89%	20%	48%
